Screens: PubChem BioAssay, National Center for Advancing Translational Sciences (NCATS)
Pin1 inhibitor = qHTS Assay to Find Inhibitors of Pin1 | Pin1 FP peptide displacement, HiFluor488, 10 min | Potency, µM (series often up to 115 µM), inactives show at the highest dose activity, negative = inhibition, actives largely listed as inhibitors | 390,000 compounds, 0.009% hits | AID 504891, 2011; active = well fitted inhibition curve with a large enough effect in the polarisation, with a control signal flat, not every such curve was filed as active; inconclusive = small, poorly fitted or top-dose-only effect, or effect the other way, or a change in a side signal; inactive = no such curve, though single readings can be large or run the other way; the % refers to the polarisation; also: potency is read from the fitted curve at half-maximal effect; % is scaled to controls: 0 for no effect and ±100 for the full control effect
AT treatment = qHTS Assay for Identifying a Potential Treatment of Ataxia-Telangiectasia | F2112 A-T fibroblasts, KAP-1 phosphorylation AlphaLISA; neocarzinostatin DNA damage 30 min before lysis | Potency, µM (titrated, usually from 57.5 µM), for inactives: top-dose activation, actives largely listed as activators | 320,000 compounds, 0.19% hits | AID 485349, 2010; also: potency is read from the fitted curve at half-maximal effect; % of control where 0% means no effect; nearly all actives have a fitted effect of over 45% in size
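hTERT-immortalized A-T patient fibroblasts (F2112), 500 cells/well in OPTI-MEM, 1% FBS, got compounds for 60 min, then NCS for 30 min at 37C. Lysates were then assayed for phospho-KAP-1 by AlphaLISA (anti-pKAP1 donor, anti-KAP1 acceptor beads), 6 hr at 25C.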
TrxR1 substrate = qHTS Assay for Substrates of Mammalian Selenoprotein Thioredoxin Reductase 1 (TrxR1): qHTS. Potency, µM (highest dose often 114 µM), for the others: top-dose activity change, negative = substrate turnover. 390,000 compounds, 0.01% hits. AID 588456, 2011. purified TrxR1 substrate turnover, NADPH consumption readout; also: potency is read from the fitted curve at half-maximal effect; % is scaled to controls: 0 for no effect and ±100 for the full control effect; nearly all actives have a fitted effect of over 50% in size
Target sequence (O89049 whole entry, looked up): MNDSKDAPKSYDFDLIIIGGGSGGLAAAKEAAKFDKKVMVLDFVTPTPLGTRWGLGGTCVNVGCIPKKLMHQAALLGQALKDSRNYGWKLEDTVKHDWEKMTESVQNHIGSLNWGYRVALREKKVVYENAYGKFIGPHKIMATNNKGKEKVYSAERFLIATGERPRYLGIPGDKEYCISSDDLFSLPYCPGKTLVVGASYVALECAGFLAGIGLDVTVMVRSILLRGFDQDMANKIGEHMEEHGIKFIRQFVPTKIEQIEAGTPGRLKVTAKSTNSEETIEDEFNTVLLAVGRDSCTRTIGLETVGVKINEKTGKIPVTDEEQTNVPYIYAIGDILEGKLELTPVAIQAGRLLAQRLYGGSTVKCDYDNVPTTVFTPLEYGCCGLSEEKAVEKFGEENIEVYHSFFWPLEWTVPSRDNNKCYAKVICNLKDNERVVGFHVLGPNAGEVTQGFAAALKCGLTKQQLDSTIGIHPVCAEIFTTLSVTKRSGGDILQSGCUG
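Rat TrxR1, dispensed at 90 nM, was prereduced with 400 uM NADPH (final) for 5 min at ~22 deg C, then incubated with compound 15 min before 400 uM selenite. A first-read NADPH fluorescence drop versus no-compound background flagged substrates.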
TrxR1 inh = qHTS Assay for Inhibitors of Mammalian Selenoprotein Thioredoxin Reductase 1 (TrxR1): qHTS; AID 588453, 2011; recombinant rTrxR1, NADPH fluorescence consumption, selenite substrate; Potency, µM (doses to about 114 µM), for inactives: at the top dose activity change, negative = inhibition, most hits filed as inhibitors; 390,000 compounds, 1% hits; Thioredoxin reductase 1, cytoplasmic (Rattus norvegicus), O89049; also: potency is read from the fitted curve at half-maximal effect; % is scaled to controls: 0 for no effect and ±100 for the full control effect; nearly all actives have a fitted effect of over 65% in size
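Rat TrxR1 (90 nM in the dispensed reagent) was pre-reduced with 400 uM NADPH for 5 min at room temperature, then incubated with compound for 15 min. After 400 uM selenite was added, NADPH fluorescence (Ex 340/Em 450 nm) was followed for 8 min.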
pAkt inh = HTS Assay for Inhibitors of Akt Phophorylation: Primary Screen. Neuro2A IGF-stimulated pAkt S473 HTRF, 20 min; stronger effect = lower value. activity change, % for hits at 50 µM. 360,000 compounds, 0.32% hits. AID 651550, 2012; in the data active = activity change below about -80%; inconclusive = mostly about -51% to -80%; also: % is scaled to controls: 0 for no effect and ±100 for the full control effect
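Neuro2A cells in DMEM with 0.5% FBS, overnight at 37 deg C, given compound at single 50 µM final, then IGF (6 nM final) for 20 min at 37 deg C. Lysed; phospho-Akt Ser473 by HTRF after 24 h, 665/615 ratio.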
N370S GC mod = qHTS Assay for Inhibitors and Activators of N370S glucocerebrosidase as a Potential Chaperone Treatment of Gaucher Disease | N370S GC spleen homogenate, 4MU-glucoside fluorescence | Potency, µM (top dose mostly 59.4 µM), inactives show at the top dose activity change, negative = inhibition, usual class: inhibitors | 330,000 compounds, 0.092% hits;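 also: potency is read from the fitted curve at half-maximal effect; 0% = full enzyme activity and -100% = no enzyme basal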
Starred values were filed as active, the others as inactive; i = inactive; ? = inconclusive; . = no result shown; [ ] = remark or other dose. In the library only some 1.4% were active in any assay of this set; here they are far more common. Unless noted, calls follow the shape of the dose curve; as a rule, active = well fitted curve in the direction sought with a large enough effect; inconclusive = small, poorly fitted or top-dose-only effect, or another doubt; inactive = no such curve, though single readings can be large; an effect the other way counts as inactive or inconclusive.

SMILES	Pin1 inhibitor	AT treatment	TrxR1 substrate	TrxR1 inh	pAkt inh	N370S GC mod
Fc1ccc(N2N=C(c3cccs3)CC2c2ccccc2)cc1 (stereo not given)	?	22.4µM*	9.0%[57.1 µM]	4.6%[57.1 µM]	i	?
CCn1ccnc1CN(C)Cc1cn(-c2ccc(C)cc2)nc1-c1ccc(F)cc1	2.9%	3.5%[11.5 µM]	2.7%	2.0%	i	6.31µM*
COC(=O)c1ccccc1S(=O)(=O)Nc1cc(=O)c2ccccc2[nH]1	-1.2%	.	.	.	.	.
Cc1cc(N2CCCC2)nc2ccc(NC(=S)NCCCOC(C)C)cc12	15.1%	-0.3%	6.5%	44.7µM*	i	7.9%
Nc1cccc(/C=C2\C=Cc3ccccc32)c1	.	.	1.2%	0.4%	.	.
COc1ccccc1OC(C)C(=O)Nc1nc(-c2ccc(S(=O)(=O)N3CCOCC3)cc2)cs1 (stereo not given)	11.5%	-0.4%	5.2%	27.6%	i	-0.4%
CCCCn1c(N)c(C(=S)NC(=O)CC(C)C)c(=O)n(C)c1=O	0.9%	-2.8%	5.2%	56.2µM*	i	2.1%
C[N+]1(CC(=O)c2ccc(Cl)cc2)CCOCC1	.	.	4.6%	2.7%	.	.
O=C1C(CSCc2ccccc2)NC(=S)N1c1ccccc1 (stereo not given)	2.6%	35.5µM*	-0.1%	-10.7%	i	5.4%
CCOC(=O)C1=C(CCl)NC(=O)NC1c1ccc2c(c1)OCO2 (stereo not given)	-15.7%	10.5%	3.4%	11.2µM*	i	3.2%
Cc1ccc(NC(=O)COC(=O)c2ccccc2OCC(=O)N(C)C)cc1	.	.	2.4%	-0.5%	.	.
Clc1ccccc1-c1nc(NCc2cccs2)c2ccccc2n1	.	.	.	.	.	7.08µM*
CCN(C(=O)c1cc2c(=O)n3cccc(C)c3nc2n1CCCOC)C1CCCCC1	2.9%	35.5µM*	50.7%	-10.8%	i	?
Cc1nc2ccccc2nc1/C=C/c1ccc(N(C)C)cc1	.	.	-11.7%	?	.	.
COc1cc(CN2CCN(S(=O)(=O)c3ccc(NC(C)=O)cc3)CC2)cc(OC)c1O	1.4%	0.2%	1.2%	12.6µM*	i	-6.5%
Cc1oc(-c2ccc(Cl)cc2)nc1CS(=O)CC(=O)NC1CCCC1 (stereo not given)	-7.9%	2.0%	-5.2%	44.7µM*	i	0.3%
COc1ccc(S(=O)(=O)N2CCC(C(=O)NC(C)c3ccccc3)CC2)cc1 (stereo not given)	2.2%	.	4.3%	16.7%	.	.
O=C(Nc1ccccc1N1CCCCC1)c1ccccc1F	-3.7%	28.2µM*	-2.2%[57.1 µM]	-7.8%[57.1 µM]	i	-3.9%
CCOC(=O)C1CCCN(C(=O)Cn2ncn3c(cc4sc(CC)cc43)c2=O)C1 (stereo not given)	4.1%	.	0.5%	6.0%	.	.
Cc1ccc2oc3c(c(=O)c2c1)C(c1ccc(OCC(N)=O)cc1)N(Cc1ccc2c(c1)OCO2)C3=O (stereo not given)	3.4%	.	1.7%	9.2%	.	.
Cc1cc(N2CCCCCC2)nc(-c2ccccc2O)n1	-9.9%	12.5%	100.4%	87.2%	-90.9%*	18.7%
Cc1ccc(C)c(C(=O)Cn2ncc(Cl)c(Cl)c2=O)c1	2.3%	-6.3%	1.4%	?	i	4.9%
Cc1ccc(S(=O)(=O)c2ccc([N+](=O)[O-])cn2)cc1	2.0%	1.1%	-7.5%	0.447µM*	i	1.0%
Cc1cccc(Cn2ncc(Cl)c(Cl)c2=O)c1	-8.7%	-7.6%	-7.2%	50.1µM*	i	1.8%
CN1/C(=C\C(=O)c2ccco2)C(C)(C)c2ccccc21	?	1.1%	2.4%[57.1 µM]	10µM*	i	23.0%
c1csc(-c2nc(NCC3CCCO3)c3ccccc3n2)c1 (stereo not given)	-1.2%	5.0%	-9.9%	-4.7%	i	?
